Results reported in paper PMC7819943, “Rice protein-binding microarrays: a tool to detect cis-acting elements near promoter regions in rice”.
In all, about 39,000 sequences were measured (“fluorescence intensity (a.u.)”: median about 4,300, highest 2% from about 39,000 on). For the sample, the highest values were picked, then their nearest neighbours and some sequences at random.

These sequences were tested against T1, OsSMF1 (Oryza sativa, UniProt Q6ZLB0 1-436) (assay: protein-binding microarray (RPBM); PBS, 2% BSA, 51.3 ng/ul salmon testes DNA, 50 uM zinc acetate, 200 nM TF, 25 C, 1 h; high values mean tight binding). Conditions: protein: recombinant; tags: N-terminal polyhistidine and DsRed monomer fusion (pET32a); chain copies: 2; label: CyDye5-dUTP incorporated in the synthesized complementary strand; 3' TTTTT single-stranded linker to array surface; dsDNA, one strand shown.
T1 sequence: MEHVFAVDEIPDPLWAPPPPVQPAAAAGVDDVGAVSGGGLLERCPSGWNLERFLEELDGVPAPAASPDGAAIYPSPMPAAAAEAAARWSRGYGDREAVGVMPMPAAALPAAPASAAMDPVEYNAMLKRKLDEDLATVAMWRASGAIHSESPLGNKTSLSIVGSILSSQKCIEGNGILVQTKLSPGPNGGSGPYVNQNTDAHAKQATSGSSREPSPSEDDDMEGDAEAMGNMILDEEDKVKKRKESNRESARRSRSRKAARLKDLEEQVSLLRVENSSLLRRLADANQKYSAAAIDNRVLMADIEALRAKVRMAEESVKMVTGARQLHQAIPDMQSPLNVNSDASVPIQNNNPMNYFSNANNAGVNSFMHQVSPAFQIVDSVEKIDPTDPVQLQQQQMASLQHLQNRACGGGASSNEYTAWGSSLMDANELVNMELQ
How it was run: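 For the binding signal, per-feature fluorescence intensity was read in arbitrary units on an Axon 4000B scanner. Before scanning, a 2% BSA-blocked custom Agilent array made double-stranded with Cy5-dUTP was washed after 1 h at 25 °C with 200 nM protein and 50 µM zinc acetate. The proteins were Ni–NTA-purified transcription factors with N-terminal polyhistidine and DsRed fusions, expressed in E. coli BL21-CodonPlus.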

In order of rising binding signal:
1. CTCTCTCCTCGTCTTCCTCGCGCTGACTCTTCTCCTCCTCCGGAGTCACCTAGTGCAG  3180 fluorescence intensity (a.u.)
2. GCCTGTAGCCTGGTGGTTACAAGAGCCTCAGTAGCACCTGCGGAGTCACCTAGTGCAG  3250 fluorescence intensity (a.u.)
3. CCATCTCCGACGAATGATGCTTTGACACTTAATGCTGCGTCGGAGTCACCTAGTGCAG  3350 fluorescence intensity (a.u.)
4. GGGCGCACCTACAGCACCAAGTGTAACCAGAGCTTACACACGGAGTCACCTAGTGCAG  3420 fluorescence intensity (a.u.)
5. CAAATGTTCTTTTGACGTATATGACCACATATTTGCAGTACGGAGTCACCTAGTGCAG  3520 fluorescence intensity (a.u.)
6. GGAAGCGGCTGCTGACAATGGGGATTAGATAGGCTAAGGGCGGAGTCACCTAGTGCAG  3700 fluorescence intensity (a.u.)
7. CCTCCATCTATGTCCTGCTGTCCAACATCTACGCGGATGCCGGAGTCACCTAGTGCAG  3820 fluorescence intensity (a.u.)
8. CAACGGCTATGAGCTGTCACACACTCACAGTAGTACTCCGCGGAGTCACCTAGTGCAG  3850 fluorescence intensity (a.u.)
9. CCGAGGCCCAATAAATTATGGGGTTGGCTCCAATAAATTACGGAGTCACCTAGTGCAG  3940 fluorescence intensity (a.u.)
10. TACTACTTCCGATCAGAGCCATACCAATGCCACGACACGACGGAGTCACCTAGTGCAG  4090 fluorescence intensity (a.u.)
11. TGCAACCACCACCACCACGTCCCAAACTCGCACGTTTCTCCGGAGTCACCTAGTGCAG  4090 fluorescence intensity (a.u.)
12. GAGGACAGATCAAATGATTTTAATGACGAAACATGTGCTTCGGAGTCACCTAGTGCAG  4096 fluorescence intensity (a.u.)
13. GCTAGCACTCGCCTCCCTCTGCGCCCACGCCACGCTGTGGCGGAGTCACCTAGTGCAG  4110 fluorescence intensity (a.u.)
14. CTTCACCGGCGGCGAGGAGCACGTCACCGGCGGCGAGCACCGGAGTCACCTAGTGCAG  4120 fluorescence intensity (a.u.)
15. TTCTCCTCGGCCTCCATGTGCACGTCCATGTGGCGCATGGCGGAGTCACCTAGTGCAG  4220 fluorescence intensity (a.u.)
16. TTAAGGACGATTTTGTAATTCAGCTGACAAGACGAGGGATCGGAGTCACCTAGTGCAG  4300 fluorescence intensity (a.u.)
17. CAAGTGATAATCTATACCTAGTTGATGATGCCAATATCATCGGAGTCACCTAGTGCAG  4340 fluorescence intensity (a.u.)
18. TTCATAAAACTCCACCTGATCCGAATTACTCTACCAATAACGGAGTCACCTAGTGCAG  4490 fluorescence intensity (a.u.)
19. GCTTTGGAACTCCTTTAGATTATAATCCAACTCAATTCAACGGAGTCACCTAGTGCAG  4590 fluorescence intensity (a.u.)
20. CGGCTTACGGCCGCCTGTCGGGGAAGATGACTCCCTCTTCCGGAGTCACCTAGTGCAG  5050 fluorescence intensity (a.u.)
21. TCAAAGGGTTTCATAAATTTTATGTATATTTTACAAGATTCGGAGTCACCTAGTGCAG  5540 fluorescence intensity (a.u.)
22. CGTGCACGTGTTCACCGGAGGTGCTCGTCAGCAAAGCAGGCGGAGTCACCTAGTGCAG  6000 fluorescence intensity (a.u.)
23. AATTCCTCTCTCTCTCTCCCCTCCCATGGCGTCACTGTCGCGGAGTCACCTAGTGCAG  6120 fluorescence intensity (a.u.)
24. AACAAAAGTTGTTTTGACTCACGCGGTGGCTGTTGTCTGTCGGAGTCACCTAGTGCAG  6340 fluorescence intensity (a.u.)
25. GCCATCTGACAACCAGTAAATGTACTGTCCACCGGGCCAACGGAGTCACCTAGTGCAG  6470 fluorescence intensity (a.u.)
26. ACGTGCTCAGTCATCATCCTCATGGCCGTTCCTTGCCGAACGGAGTCACCTAGTGCAG  6930 fluorescence intensity (a.u.)
27. ATTTTGGTCAAATTTAAACTAATCTAAGTTTGACTAATTTCGGAGTCACCTAGTGCAG  8280 fluorescence intensity (a.u.)
28. TGACCGGCGCAGCTCGCGCCACGTCACCCGCACGCGCCGCCGGAGTCACCTAGTGCAG  8600 fluorescence intensity (a.u.)
29. GACGCATGCACGCCGCCACGTCGCGCGCCATGGCCACCCCCGGAGTCACCTAGTGCAG  9700 fluorescence intensity (a.u.)
30. CTGTGTGAACAACAAATCAATGGCCACGTCATATATGTACCGGAGTCACCTAGTGCAG  16800 fluorescence intensity (a.u.)
31. GTAATAATAGATTATATTCAATTAATTAATTATTTATTATCGGAGTCACCTAGTGCAG  17400 fluorescence intensity (a.u.)
32. CAATTCCGACGAAATCCGGTCGGATTTCACGAAATTTCGACGGAGTCACCTAGTGCAG  20600 fluorescence intensity (a.u.)
33. ATAAATAGAATGCTGACTGGACTGCCACGCGTACGCCATGCGGAGTCACCTAGTGCAG  22000 fluorescence intensity (a.u.)
34. GATAAATATAGGAATGTTTATAATACTAAATTAATTTAATCGGAGTCACCTAGTGCAG  28300 fluorescence intensity (a.u.)
35. AGAGAAAGGAAGGGAAGAGAGAGGGTGATGACGTGGCGACCGGAGTCACCTAGTGCAG  35600 fluorescence intensity (a.u.)
36. AGACTGAAAGAGAGAGGAAGGAAGAGAGATGACGTGGCATCGGAGTCACCTAGTGCAG  35800 fluorescence intensity (a.u.)
37. TTCACTCGAGGAGGCGGCGGAGGCAGTCCACGTCAGCAACCGGAGTCACCTAGTGCAG  39000 fluorescence intensity (a.u.)
38. TCTGTACCAAACTCAATTTTAGAATTCAGAGATCCAATAACGGAGTCACCTAGTGCAG  40000 fluorescence intensity (a.u.)
39. CAGAAGGATATATGTTTTATAATTTATTCAAATACTAGATCGGAGTCACCTAGTGCAG  41400 fluorescence intensity (a.u.)
40. ACGTTCCACTCGCGCGCCTCCACGTCAGCACCCACTGTGGCGGAGTCACCTAGTGCAG  42300 fluorescence intensity (a.u.)
41. CGATTTACTTCAAATTTTAGAGGATCAGATCCGACGAAATCGGAGTCACCTAGTGCAG  42900 fluorescence intensity (a.u.)
42. GTCACCGAAGGCGATTAAGGGACAAGCTATAGCTGATTTTCGGAGTCACCTAGTGCAG  46100 fluorescence intensity (a.u.)
43. ACAATGTTCCGGGTCTTATATTGCCAAATCAGTGACGTACCGGAGTCACCTAGTGCAG  59800 fluorescence intensity (a.u.)
44. TTTCGCCATTTCCGACAATGTACTTCACCACTGATCTGAACGGAGTCACCTAGTGCAG  64900 fluorescence intensity (a.u.)
45. TTCTCTCCGTCTTCCTCCAGCACTGAATTTGTCGCTGGCGCGGAGTCACCTAGTGCAG  64900 fluorescence intensity (a.u.)
46. TGATCAAAGGGTTTTACTAAAGGAGTTATGGTCTAATTTTCGGAGTCACCTAGTGCAG  64900 fluorescence intensity (a.u.)
47. ATGGCGCGCCGCCACGTCACCCCGACTCGCCACGTCAGCACGGAGTCACCTAGTGCAG  65500 fluorescence intensity (a.u.)
